Records with an inconclusive call do not appear. A call without a number means that no potency is given here. Activity calls are given as the source filed them. Calls follow the shape of the dose curve; as a rule, active = well fitted activation curve with a large enough effect; inconclusive = small, poorly fitted or top-dose-only effect; inactive = no such curve, though single readings can be large or run the other way.
Each molecule was assayed against D(1A) dopamine receptor (Homo sapiens) (UniProt P21728) (assay: HTS Assay for Allosteric Agonists of the Human D1 Dopamine Receptor: Primary Screen for Potentiators (AID 488982)). Conditions: HEK293 T-REx D1 inducible cells, calcium flux, kinetic fluorescence; series mostly up to 8.37 µM.
D(1A) dopamine receptor (Homo sapiens), sequence (P21728 whole entry, looked up): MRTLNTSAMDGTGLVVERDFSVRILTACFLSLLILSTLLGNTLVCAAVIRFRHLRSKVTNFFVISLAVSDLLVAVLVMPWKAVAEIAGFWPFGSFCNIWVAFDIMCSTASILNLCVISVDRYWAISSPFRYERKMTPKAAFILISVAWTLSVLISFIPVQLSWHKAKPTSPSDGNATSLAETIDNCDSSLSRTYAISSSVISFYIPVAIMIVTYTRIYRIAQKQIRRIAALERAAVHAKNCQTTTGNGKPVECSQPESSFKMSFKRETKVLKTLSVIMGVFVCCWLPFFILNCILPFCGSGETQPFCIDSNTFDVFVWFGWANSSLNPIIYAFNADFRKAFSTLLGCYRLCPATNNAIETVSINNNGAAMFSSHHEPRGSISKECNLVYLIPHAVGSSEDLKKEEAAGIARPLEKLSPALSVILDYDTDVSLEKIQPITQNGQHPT
From the text: Dopamine receptors (DARs) are involved in the etiology and/or therapy of a number of neuropsychiatric and endocrine disorders. For instance, all receptor-based antiparkinsonian drugs work via stimulating the […] DAR subtype whereas all FDA-approved antipsychotic agents are antagonists of this receptor. […] There are three different types of allosteric modulators that we are seeking, two of which will stimulate or augment receptor signaling, allosteric agonists and potentiators, while the third, allosteric antagonists, will attenuate receptor signaling. The present primary screening assay measures compound agonism by tracking calcium flux in a […], inducible Hek293 Trex D1 cell line.
Freshly passaged cells are plated in 1536 well black, clear bottom plates at a density of 4000 cells/well in 3 ul of complete media containing 1x tetracycline inducer. After an overnight incubation at 30 C in 5% CO2, cells are loaded with 2 ul of the no wash Calcium Assay Kit (ABD Bioquest) and incubated at room temperature for 30 to 90 minutes. A 10 cycle (1 second/cycle) baseline measurement is taken and then the FDSS online 1536 pintool delivers 23 nl of compound library (as well as dopamine controls) to the plate. The plate is measured for kinetically at 1 cycle/sec for 180 seconds and is considered to be the agonist portion of the assay (eg, compounds which activate a positive calcium response during this portion are flagged as potential agonists). Following the 180 second read, 1 ul of an EC20 of dopamine is delivered by an onboard pipette head. Measurements are taken kinetically for an additional 180 seconds.
In the case of CN1C[C@H](CNC(=O)OCc2ccccc2)C[C@@H]2c3cccc4c3c(cn4C)C[C@H]21, the Potency is reported as “inactive”. In the case of CCCN1CCC[C@@H]2Cc3[nH]ncc3C[C@H]21, the Potency is reported as “inactive”. In the case of CC(C)=CCOc1c2occc2cc2ccc(=O)oc12, the Potency is reported as “inactive”. CC[C@@H](CO)NC(=O)[C@@H]1C=C2c3cccc4c3c(cn4C)C[C@H]2N(C)C1 was tested, and the Potency was “inactive”. OCCN1CCN(CCCN2c3ccccc3Sc3ccc(C(F)(F)F)cc32)CC1 was tested, and the Potency was “inactive”. In the case of CC(CCc1ccccc1)NC(C)C(O)c1ccc(O)cc1 (stereo unspecified), the Potency is reported as “inactive”. Cc1cccc(C)c1NC(=O)CN1CCCC1=O was tested, and the Potency was “inactive”. With NN=C(N)N the Potency was “inactive”. O=c1[nH]c2ccccc2n1CCCN1CCC(n2c(=O)[nH]c3cc(Cl)ccc32)CC1 was tested, and the Potency was “inactive”. CCCN1CCC[C@@H]2Cc3nc(N)ncc3C[C@H]21 was tested, and the Potency was “inactive”. For CN(C)CCC=C1c2ccccc2CCc2ccccc21, the Potency was “inactive”. For Nc1ccncc1, the Potency was “inactive”. With COc1ccc(C(CN(C)C)C2(O)CCCCC2)cc1 (stereo unspecified) the Potency was “inactive”. In the case of C=C(C)[C@H]1Cc2c(ccc3c2O[C@@H]2COc4cc(OC)c(OC)cc4[C@@H]2C3=O)O1, the Potency is reported as “inactive”. Fc1ccc(C(OCCN2CCN(CCCc3ccccc3)CC2)c2ccc(F)cc2)cc1 was tested, and the Potency was “inactive”. In the case of CC(=O)[C@H]1CC[C@H]2[C@@H]3CC[C@H]4C[C@](C)(O)CC[C@]4(C)[C@H]3CC[C@]12C, the Potency is reported as “inactive”. For CC(O)(CS(=O)(=O)c1ccc(F)cc1)C(=O)Nc1ccc(C#N)c(C(F)(F)F)c1 (stereo unspecified), the Potency was “inactive”. In the case of O=c1c(O)c(-c2ccc(O)c(O)c2)oc2cc(O)cc(O)c12, the Potency is reported as 4.11 µM (active). Cc1cccc(C)c1NC1=NCCCS1 was tested, and the Potency was “inactive”. In the case of COc1ccccc1N1CCNCC1, the Potency is reported as “inactive”. For c1ccc(C2CC2)c(OCC2=NCCN2)c1, the Potency was “inactive”. With CCCC(C)(COC(N)=O)COC(=O)NC(C)C (stereo unspecified) the Potency was “inactive”. C[C@@H]1O[C@@H](O[C@H]2C[C@@H](O)[C@]3(CO)[C@H]4[C@H](O)C[C@]5(C)[C@@H](C6=CC(=O)OC6)CC[C@]5(O)[C@@H]4CC[C@]3(O)C2)[C@H](O)[C@H](O)[C@H]1O was tested, and the Potency was “inactive”. With CC(C)C(=O)Nc1ccc([N+](=O)[O-])c(C(F)(F)F)c1 the Potency was “inactive”. For CC(=O)[C@H]1CC[C@H]2[C@@H]3CC[C@H]4C[C@H](O)CC[C@]4(C)[C@H]3C(=O)C[C@]12C, the Potency was “inactive”. In the case of O=C1NCN(c2ccccc2)C12CCN(CC1COc3ccccc3O1)CC2 (stereo unspecified), the Potency is reported as “inactive”. In the case of COC[C@H]1OC(=O)c2coc3c2[C@@]1(C)C1=C(C3=O)C2CCC(=O)[C@@]2(C)C[C@H]1OC(C)=O (stereo partly specified), the Potency is reported as “inactive”. With CCC1(C2=NCCN2)Cc2ccccc2O1 (stereo unspecified) the Potency was 2.31 µM (active). For c1ccc2c(c1)OCC(C1=NCCN1)O2 (stereo unspecified), the Potency was “inactive”. For NCC1(CC(=O)O)CCCCC1, the Potency was “inactive”. For NCC(O)c1ccc(O)cc1 (stereo unspecified), the Potency was “inactive”. Cc1ncc(CNC(=O)N(CCCl)N=O)c(N)n1 was tested, and the Potency was “inactive”. In the case of O=c1[nH]c2ccccc2n1C1CCN(CCCC(c2ccc(F)cc2)c2ccc(F)cc2)CC1, the Potency is reported as “inactive”. CC[C@@H](CO)NC(=O)[C@@H]1C=C2c3cccc4[nH]cc(c34)C[C@H]2N(C)C1 was tested, and the Potency was “inactive”. Cc1ccc(S(=O)(=O)N[C@@H](CCCCN)C(=O)CCl)cc1 was tested, and the Potency was “inactive”. CNCC(O)c1ccc(O)cc1 (stereo unspecified) was tested, and the Potency was “inactive”.

— PubChem BioAssay (NCATS)
Potency is read from the fitted curve at half-maximal effect.
